Values joined by “and” are separate entries in the source; they are usually repeats but may differ in a detail not shown here. Equal entries are not always repeated. The whole screen tested about 300,000 compounds, of which about 5,400 (1.8%) were called active. Where a call stands in place of a potency, no number is given. Not shown: some 28% with an inconclusive outcome. The call rests on the fitted dose curve; tested in HEK293 cells. The sample as a whole holds a higher share of actives than the screen did.
Test: qHTS for inhibitors of binding or entry into cells for Marburg Virus
Settings: Marburg virus pseudotyped entry inhibition, cell reporter; series mostly up to 37.8 µM
Potency means the concentration at half of the fitted maximal effect.

| Compound | Potency |
| --- | --- |
| CC(NC(=O)c1ccccc1)C(=O)OCC(=O)Nc1cccc(S(=O)(=O)N2CCCC2)c1 (stereo not given) | inactive |
| COc1ccc2c(c1)c(=Cc1ccc(N(C)C)cc1)c1cc(-c3ccccc3)[n+](C)n12 | 4.47 µM (active) |
| CC(=O)OC(C(=O)NC1CCCCC1)c1ccccc1 (stereo not given) | inactive |
| CCCCCCC(O)(CCN1CCCCC1)c1ccccc1 (stereo not given) | 12.6 µM (active) |
| Cc1cc(OCC(=O)NCC(O)c2ccccc2)c2c(C)c(C)c(=O)oc2c1 (stereo not given) | inactive |
| CCOC(=O)C1=C(CN2CCc3ccccc32)NC(=O)NC1c1ccc(Cl)cc1 (stereo not given) | 16.4 µM (active) |
| CC1CCCN(CCOCCOc2ccccc2-c2ccccc2)C1 (stereo not given) | 11.2 µM (active) |
| CC(OC(=O)c1ccc(Cl)cc1O)C(=O)NCCC1=CCCCC1 (stereo not given) | inactive |
| CC(NCc1ccccc1OC1CCCC1)c1ccccc1 (stereo not given) | 7.94 µM (active) |
| CCOc1ccc(-c2noc(CCC(=O)NC3CCCC3)n2)cc1OC | inactive |
| COc1ccc(/C=C/C(=O)NC(=S)N2CCCC(C(N)=O)C2)cc1 (stereo not given) | inactive |
| Cc1ccc2nc(C)c3c(c2c1)N(c1ccccc1)CC3 | 5.62 µM (active) |
| Cc1nnc(SCC(=O)N2c3ccccc3C(C)(c3ccc(Cl)cc3)CC2(C)C)s1 (stereo not given) | 10 µM (active) |
| CCn1c(SCC(=O)NC2CCCC2)nnc1-c1ccoc1C | inactive |
| CC(C)(C)c1cc(C(=O)NN)n(Cc2ccc(Cl)cc2Cl)n1 | 11.2 µM (active) |
| CC(C)C(c1nnnn1CCc1ccccc1)N1CCN(C(=O)c2ccco2)CC1 (stereo not given) | inactive |
| Cc1ccc(-c2cc(N)on2)cc1 | inactive |
| O=C(COc1ccc(S(=O)(=O)N2CCOCC2)cc1Cl)N1CCOCC1 | inactive |
| CC(CN1CCCCC1)c1ccccc1 (stereo not given) | inactive |
| Cc1noc(COc2ccccc2OCC(O)CNC(C)(C)C)n1 (stereo not given) | inactive |
| Cc1cc(S(=O)(=O)N2CCOCC2)ccc1OCC(=O)N1CCOCC1 | inactive |
| O=C(CN1C(=O)/C(=C\c2ccc(C(F)(F)F)cc2)Sc2ccccc21)NCc1ccco1 | inactive |
| O=C(NNc1nc(N2CCCC2)nc(N2CCCC2)n1)c1ccccc1 | inactive |
| CC(=O)c1cccc(NC(=O)Nc2ccc(C)cc2)c1 | inactive |
| COC(=O)C1(O)CC(C(C)C)=NN1C(=O)c1ccc(Cl)cc1 (stereo not given) | inactive |
| C1CCC2=C(C1)CN1CCCC1=N2 | inactive |
| C#CC(C)(CC)NC(=O)Cn1nnc(-c2ccc(OCc3c(F)cccc3Cl)cc2)n1 (stereo not given) | inactive |

| Compound | Potency |
| --- | --- |
| Cc1ccc(C)c(NS(=O)(=O)c2ccc(OCC(=O)NCc3cccnc3)cc2)c1 | inactive |
| O=C(Nc1cccc(Cl)c1Cl)c1ccccc1NC(=O)C1CC=CCC1C(=O)O (stereo not given) | inactive |
| Cn1c(SCC(=O)N2CCCc3ccccc32)nc2ccccc2c1=O | 12.6 µM (active) |
| COCCCn1c(SCC(=O)Nc2ccccc2)nnc1-c1ccncc1 | inactive |
| COc1ccccc1C(=O)NCCC(=O)NCC(c1ccco1)N1CCCCC1 (stereo not given) | inactive |
| c1ccc2c(c1)CSc1sccc1C2=C1CCNCC1 | 6.51 µM (active) |
| COc1ccc2nc(/N=C(\N)NC(=O)Nc3ccccc3)nc(C)c2c1 | inactive |
| O=C1CC(c2ccccc2)C(=O)N2C(=O)CC(c3ccccc3)C(=O)N12 (stereo not given) | inactive |
| Cn1c(=O)c2c(nc(NCCc3ccccc3)n2Cc2ccccc2Br)n(C)c1=O | inactive |
| COc1ccc(OC)c(Cc2nnc(CCC(=O)NC3CCCC3)o2)c1 | inactive |
| Cc1ccc(NNC(=O)c2c(F)cccc2Cl)cc1Cl | inactive |
| O=C(Nc1cccc(NC(=O)c2ccc(Br)cc2)c1)c1ccccc1 | inactive |
| COc1ccc(-n2cc(CNC3CCOCC3)c(-c3cccc(F)c3)n2)cc1 | 11.2 µM (active) |
| COC(=O)c1ccc(CSc2nc3ccccc3c(=O)n2-c2cccc(OC)c2)o1 | inactive |
| COCCOC(=O)C1=C(C)NC(=O)CC1c1cc2c(cc1Br)OCO2 (stereo not given) | inactive |
| O=C1CC(c2ccccc2)C(c2ccccc2)=NN1 (stereo not given) | inactive |
| CCC(C)(NC(=O)c1ccccn1)C(=O)NC1CCCCC1 (stereo not given) | inactive |
| CCN(CC(=O)Nc1c(F)cccc1F)C(=O)Cc1cccs1 | inactive |
| Cc1nc(CN(C)C(=O)CC2C(=O)NCCN2Cc2ccc(F)cc2)cs1 (stereo not given) | inactive |
| O=C(/C=C/c1ccc2c(c1)OCO2)NCc1ccc(F)cc1 | inactive |
| CC(=O)c1ccc(NC(=O)C(C)OC(=O)c2ccc(NS(=O)(=O)c3ccc4[nH]c(=O)[nH]c4c3)cc2)cc1 (stereo not given) | inactive |
| CNCC[C@H](Oc1ccc(C(F)(F)F)cc1)c1ccccc1 | 10.3 µM (active) and 7.08 µM (active) |
| Cc1ccc2c(c1)N(C(=O)CCC(=O)NCc1ccccc1F)CC(C)O2 (stereo not given) | inactive |
| CCN(CC(=O)Nc1ccc(OC)cc1)C(=O)c1ccc(Cl)c(S(=O)(=O)N2CCCC2)c1 | inactive |
| NN=C(NN=Cc1ccccc1)c1ccccc1 | inactive |
| CCOc1cc(C=NNC(=O)CCCC(=O)NN=Cc2ccc(O)c(OCC)c2)ccc1O | inactive |
| CC(C(=O)c1ccc(-c2ccccc2)cc1)[n+]1cccc(Br)c1 (stereo not given) | inactive |

| Compound | Potency |
| --- | --- |
| CCOc1ccc(NC(=O)CN(C)C(=O)Cc2sc(C)nc2-c2ccc(F)cc2)cc1OCC | inactive |
| COc1cc([C@H]2[C@@H]3C(=O)N(c4ccc(F)cc4)C(=O)[C@H]3ON2c2ccccc2)ccc1O | inactive |
| CC1CN(CCOc2ccccc2[N+](=O)[O-])CC(C)O1 (stereo not given) | inactive |
| C=CCNc1ncnc2ccc(Br)cc12 | inactive |
| CC[C@H]1CN2CCc3cc(OC)c(OC)cc3[C@@H]2C[C@@H]1C[C@H]1NCCc2cc(OC)c(OC)cc21 | 224 nM (active) and 326 nM (active) and 103 nM (active) |
| c1ccc2c(c1)C(=NC1CCCCC1)NC2=NC1CCCCC1 | 5.8 µM (active) |
| Cc1cc(O)ccc1-c1cnc2ccccc2n1 | inactive |
| CC(C)c1nc(NC[C@H]2CCCO2)c(C#N)c2c1COC(C)(C)C2 | inactive |
| CCN(CC)CCCC(C)Nc1ccnc2cc(Cl)ccc12 (stereo not given) | 5.62 µM (active) |
| O=C(OCCOCn1cc(Br)c(=O)[nH]c1=O)c1ccccc1 | inactive |
| CCOc1ccc(S(=O)(=O)N2CCN(C(=O)c3oc4ccccc4c3C)CC2)cc1 | inactive |
| CC1CC(C)CN(CCC(=O)Nc2ccc3c(c2)CCC3)C1 (stereo not given) | 7.3 µM (active) |
| CCCc1ccc(-c2csc(NC(=O)Cc3cccs3)n2)cc1 | inactive |
| CC(C)C(=O)OCC(=O)Nc1ccc2c(c1)CCC2 | inactive |
| CC(=O)OC1CCC2C3CCC4=C(CC(F)C(=O)C4)C3CCC12C (stereo not given) | inactive |
| CC1(C)Cc2c(cnn2-c2cccc(F)c2)C(NC(=O)c2cc[n+]([O-])cc2)C1 (stereo not given) | inactive |
| Cc1cccc(C)c1Nc1nnc(SCC(=O)Nc2sccc2C#N)s1 | inactive |
| COc1ccc(NC(=O)c2cccc(Cl)c2)c[n+]1[O-] | inactive |
| O=C(CCl)NNc1cccc(Cl)n1 | inactive |
| O=C(CC(O)(C(F)(F)F)C(F)(F)F)Nc1ccc(Cl)c(Cl)c1 | 3.26 µM (active) |
| COc1ccc(C2(c3ccc(OC)cc3)NC(=O)N(CC(=O)Nc3cc(C)on3)C2=O)cc1 | inactive |
| COc1ccc(Cc2nc3ccc(C(=O)NCC4CCOCC4)cc3o2)cc1OC | inactive |
| CSCCC(NS(=O)(=O)/C=C/c1ccccc1)C(=O)N1CCC(C)CC1 (stereo not given) | inactive |
| COc1ccc(OC)c(NC(=O)C2CCCN2S(=O)(=O)c2cccc3nsnc23)c1 (stereo not given) | inactive |
| COC(=O)CC(CC(=O)OC)n1cccc1 | inactive |
| CC(C)(C)c1ccc(C(=O)N2CCN(CCNC(=O)C(=O)Nc3ccc(F)cc3)CC2)cc1 | inactive |
| Nc1ccc2c(c1)C(=Cc1cccnc1)c1ccccc1-2 | inactive |

| Compound | Potency |
| --- | --- |
| Cc1nc2cc3c(cc2s1)OCO3 | inactive |
| CN(CC(=O)NCCc1ccc(S(N)(=O)=O)cc1)CC(=O)Nc1ccc(Cl)cc1 | inactive |
| CCOc1ccc(NC(=O)CN2CCN(CC(=O)Nc3ccc(OC)cc3)CC2)cc1 | inactive |
| Cc1cccc(-c2nnc(SCC(=O)O)n2Cc2ccccc2)c1 | inactive |
| COc1cc2[nH]c(O)c(C=O)c2cc1OC | inactive |
| CN1C(CC(=O)Nc2ccc(Br)cc2)c2ccccc2CC1(C)C (stereo not given) | 11.2 µM (active) |
| CN(Cc1ccc(F)cc1)C(=O)CN1C(=O)c2ccccc2S1(=O)=O | inactive |
| O=C(CSC(=S)N1CCOCC1)c1cc(Br)cc(Br)c1O | inactive |
| N=c1oc2ccccc2cc1C(=O)NCc1ccccc1 | inactive |
| O=C(c1ccc2c(c1)N(Cc1ccc(Cl)cc1)C(=O)c1ccccc1S2(=O)=O)N1CCCCC1 | inactive |
| O=C(NCc1cccnc1)c1cn(-c2ccccc2)nc1-c1cccs1 | inactive |
| CC(NCc1nc2ccccc2n1C)C12CC3CC(CC(C3)C1)C2 (stereo not given) | 11.2 µM (active) |
| COc1ccc(Cl)cc1NC(=O)c1cccc(N2C(=O)C3CC=CCC3C2=O)c1 (stereo not given) | inactive |
| COC(=O)C1CCCCN1C(=O)c1ccc(OC2CCN(C(C)=O)CC2)c(OC)c1 (stereo not given) | inactive |
| Cc1cc(C)c(S(=O)(=O)N(C)CC(=O)NCC2CCCO2)c(C)c1 (stereo not given) | inactive |
| Cc1ccc(NC(=O)c2cc(-c3ccc(C)o3)nc3ccccc23)nc1 | inactive |
| CCOc1cc(NC(=O)c2ccccn2)c(OCC)cc1NC(=O)c1ccc(OC)cc1 | inactive |
| Cc1cc([N+](=O)[O-])c(=O)[nH]c1C | inactive |
| COc1cccc(/C=N/Nc2ccc(S(=O)(=O)Nc3ccccc3C(=O)O)cc2[N+](=O)[O-])c1O | inactive |
| COc1ccc(-n2ncc3c2CC(C)(C)CC3NC(=O)CCc2c(C)nn(C)c2C)cc1 (stereo not given) | inactive |
| CCN(CC(=O)Nc1ccc(OC)cc1)C(=O)c1ccc(=O)n(Cc2ccccc2)n1 | inactive |
| O=C1c2cccc3cccc(c23)C(=O)N1CCCCCc1n[nH]c(=S)o1 | inactive |
| Cc1cccc(NC(=O)/C=C/c2ccc3c(c2)OCO3)n1 | 6.51 µM (active) |
| COc1cc2c(cc1OC)CN(CC(=O)Nc1ccc(F)cc1)CC2 | inactive |

— PubChem BioAssay AID540276 (National Center for Advancing Translational Sciences (NCATS), 2011)
